# Experimental data as given in PubChem BioAssay (NCATS).
# Inconclusive results are not listed. Active and inactive are the calls of the source. The call rests on the fitted dose curve; in most records, active means well fitted cell-killing curve with a large enough effect; inconclusive means small, poorly fitted or top-dose-only effect, or effect the other way; inactive means no such curve, though single readings can be large or run the other way.
# Test: Quantitative High-Throughput drug screen in 47 multiple myeloma cell lines against the NCATS MIPE library collection: KMS26_JCRB cell viability assay (AID 1918975); further: nearly all actives have a fitted effect of over 45% in size
# Conditions: KMS26 myeloma cells viability, CellTiter-Glo ATP, 48 h; series mostly up to 45.8 µM; viability (% of DMSO): at the top concentration
# Source text: PI: Beverly A. Mock Ph.D.
# Laboratory of Cancer Biology and Genetics,
# Center for Cancer Research, National Cancer Institute,
# National Institute of Health, Bethesda, Maryland
# Drug resistance and disease progression are common in multiple myeloma (MM) patients, underscoring the need for new therapeutic combinations. […] We hypothesized that effective combinations would reduce MYC expression and enhance p16 activity. […] These preclinical data identify potentially useful drug combinations for evaluation in drug-resistant MM and reveal potential mechanisms of combined drug sensitivity.
# Described herein is the primary MIPE qHTS used to cherrypick compounds. Validated compounds were then further tested for potential synergistic activiy.
# [1] Peat TJ, Gaikwad SM, Dubois W, Gyabaah-Kessie N, Zhang S, Gorjifard S, Phyo Z, Andres M, Hughitt VK, Simpson RM, Miller MA, Girvin AT, Taylor A, Williams D, D'Antonio N, Zhang Y, Rajagopalan A, Flietner E, Wilson K, Zhang X, Shinn P, Klumpp-Thomas C, McKnight C, Itkin Z, Chen L, Kazandijian D, Zhang J, Michalowski AM, Simmons JK, Keats J, Thomas CJ, Mock BA. Drug combinations identified by high-throughput screening promote cell cycle transition and upregulate Smad pathways in myeloma. Cancer Lett. 2023 Aug 1;568:216284. doi: 10.1016/j.canlet.2023.216284. Epub 2023 Jun 24. PMID: 37356470; PMCID: PMC10408729.
# SEQUENCE No. (e.g., 1, 2, 3, etc.); […] (e.g., Cells, Incubation, Reagent, etc.); VALUE and DESCRIPTION.
# 1; Cells; 5 uL; white, solid bottom 1536-well Greiner assay plate.
# 2; Compounds; 23 nL; Kalypsis pin tool (Wako USA) equipped with a 1536-well pin head to transfer to the assay plates.
# 3; Incubation; 48 hours; 37C incubation.
# 4; Reagent;5uL; CellTiter Glo (Promega).
# 5; Detector; 425V; Luminescence; Viewlux PerkinElmer.
# NOTES (numbers refer to Sequence numbers above)
# 1. The cell-based screening methods employed in this study were like those previously published. Briefly, the corresponding myeloma cell lines were screened in 1,536-well plates with 500 cells, 5-uL per well for inhibition of cell viability (assessed by measuring ATP levels with CellTiterGlo).
# 2. NCATS MIPE 4.0 library of approved and investigational drugs were added using the Kalypsis pin tool. Wells treated with DMSO only for 100% viability and media only wells for 0% viability were used as controls.
# 3. The assay plates were covered and incubated for 48 hours in a 37C, 5% CO2 incubator with controlled humidity.
# 4. After 48 hours, CellTilter-GloTM luminescent substrate mix (Promega) reagent was added to the assay plate and plates we incubated for 5 min at room temperature.
# 5. Signal was measured as median relative luminescence units on a ViewLux (PerkinElmer) multiplate reader.
# [1] Heske CM, Davis MI, Baumgart JT, Wilson K, Gormally MV, Chen L, Zhang X, Ceribelli M, Duveau DY, Guha R, Ferrer M, Arnaldez FI, Ji J, Tran HL, Zhang Y, Mendoza A, Helman LJ, Thomas CJ. Matrix Screen Identifies Synergistic Combination of PARP Inhibitors and Nicotinamide Phosphoribosyltransferase (NAMPT) Inhibitors in Ewing Sarcoma. Clin Cancer Res. 2017 Dec 1;23(23):7301-7311. doi: 10.1158/1078-0432.CCR-17-1121. Epub 2017 Sep 12. PMID: 28899971; PMCID: PMC6636827.
# Potency means the concentration at half of the fitted maximal effect.
SMILES,Potency,viability (% of DMSO)
Cc1ccc(-n2nc(C(C)(C)C)cc2NC(=O)Nc2ccc(OCCN3CCOCC3)c3ccccc23)cc1,26.4 µM (active),–
Nc1cccc(S(=O)(=O)N2CCCN(S(=O)(=O)c3ccc4c(c3)OCCO4)CC2)c1,–,126% (inactive)
N[C@@H]1CONC1=O,–,125% (inactive)
O=C1CCc2cc(OCCCCc3nnnn3C3CCCCC3)ccc2N1,–,149% (inactive)
C[C@@H]1CN(Cc2ccc(F)cc2)[C@@H](C)CN1C(=O)c1cc2c(C(=O)C(=O)N(C)C)cn(C)c2cc1Cl,18.7 µM (active),–
O=C(O)[C@@H](c1ccc(OCc2ccc3ccccc3n2)cc1)C1CCCC1,0.0012 µM (active),–
Cc1cc([C@@H](C)Nc2ccccc2C(=O)O)c2nc(N3CCOCC3)cc(=O)n2c1,27 µM (active),–
CS(=O)(=O)c1cccc(CNc2nc(Nc3ccc4c(c3)CCC(=O)N4)ncc2C(F)(F)F)c1,18.7 µM (active),–
O=C(NOC[C@H](O)CO)c1ccc(F)c(F)c1Nc1ccc(I)cc1F,–,143% (inactive)
C1COC(NC(C2CC2)C2CC2)=N1,–,115% (inactive)
CNC[C@H](O)c1cccc(O)c1,–,144% (inactive)
CCOC(=O)C1=C[C@]2(CC)CCCN3CCc4c(n1c1ccccc41)[C@@H]32,26.4 µM (active),–
Cc1cc(Nc2nc(N[C@@H](C)c3ncc(F)cn3)ncc2Cl)n[nH]1,26.4 µM (active),–
O=C1[C@H](Cc2ccc(O)cc2)N2C(=O)CCN(C(=O)NCc3ccccc3)[C@H]2CN1Cc1cccc2ccccc12,7.43 µM (active),–
CNC(=O)c1ccc(N2C(=S)N(c3ccc(C#N)c(C(F)(F)F)c3)C(=O)C2(C)C)cc1F,–,147% (inactive)
Cc1c(CN2CCN(C(=O)C(C)C)CC2)sc2c(N3CCOCC3)nc(-c3cnc(N)nc3)nc12,0.264 µM (active),–
CCOc1ccc(Cc2cc([C@@H]3O[C@H](CO)[C@@H](O)[C@H](O)[C@@H]3O)ccc2Cl)cc1,–,146% (inactive)
COc1cc2nccc(Oc3ccc(NC(=O)NC4CC4)c(Cl)c3)c2cc1C(N)=O,23.5 µM (active),–
Cc1[nH]c(=O)c(C#N)cc1-c1ccc2nccn2c1,–,140% (inactive)
CC(C[N+](C)(C)C)OC(N)=O (stereo not given),–,115% (inactive)

SMILES,Potency,viability (% of DMSO)
COc1ccc(-c2ccc3c(N4CCOC[C@H]4C)nc(N4CCOC[C@H]4C)nc3n2)cc1CO,4.69 µM (active),–
CCCCNc1cc(C(=O)O)cc(S(N)(=O)=O)c1Oc1ccccc1,–,122% (inactive)
CC(C)NCC(O)COc1ccc(COCCOC(C)C)cc1 (stereo not given),–,117% (inactive)
CN1CCN(CCCN2c3ccccc3Sc3ccc(C(F)(F)F)cc32)CC1,–,161% (inactive)
Nc1nc2[nH]cc(CCc3ccc(C(=O)N[C@@H](CCC(=O)O)C(=O)O)cc3)c2c(=O)[nH]1,–,140% (inactive)
COc1ccc2c3n(c(=NC(=O)c4cccnc4)nc2c1OC)CCN3,11.8 µM (active),–
Cc1oncc1C(=O)Nc1ccc(C(F)(F)F)cc1,–,129% (inactive)
O=S(=O)(N=Cc1c(O)ccc2ccccc12)c1cccs1,16.6 µM (active),–
CC[C@H](Nc1ncnc2nc[nH]c12)c1nc2cccc(F)c2c(=O)n1-c1ccccc1,13.2 µM (active),–
CC1(C)SCCN(S(=O)(=O)c2ccc(OCC#CCO)cc2)[C@@H]1C(=O)NO,2.96 µM (active),–
Cn1cnc([N+](=O)[O-])c1Sc1ncnc2nc[nH]c12,11.8 µM (active),–
CC(C=CC1=C(C)CCCC1(C)C)=CC=CC(C)=CC(=O)O,–,104% (inactive)
COc1ccc(COc2cc3oc(=O)c4cc(C(C)O)ccc4c3cc2OC)cc1 (stereo not given),11.8 µM (active),–
Cc1cnc(NC(=O)C2=C(O)c3ccccc3S(=O)(=O)N2C)s1,–,113% (inactive)
NCCCC(N)(C(=O)O)C(F)F (stereo not given),–,108% (inactive)
Cc1cc(C=c2sc3nc4ccccc4n3c2=O)c(C)n1-c1ccccc1,5.9 µM (active),–
Cn1cnc2c(F)c(Nc3ccc(Br)cc3Cl)c(C(=O)NOCCO)cc21,7.43 µM (active),–
CO[C@@H]1[C@H](N(C)C(=O)c2ccccc2)C[C@H]2O[C@]1(C)n1c3ccccc3c3c4c(c5c6ccccc6n2c5c31)C(=O)NC4,3.72 µM (active),–
COc1ccc(-c2ccc3c(N4CCOCC4)nc(N4C[C@@H](C)O[C@@H](C)C4)nc3n2)cc1CO,2.96 µM (active),–
COCCNCCCn1c(C(=O)CF)c(-c2ccc(C)cc2)c2c(N)ncnc21,–,203% (inactive)
